# According to the supplement of paper PMC13380429:
# Unmarked numbers belong to inactive results.
# System: Vero E6 infected with SARS-CoV-2
# Assay: inhibition of SARS-CoV-2 cytopathic effect; higher = more antiviral protection, active = above 15
# Conditions: 48 h
SMILES,inhibition of SARS-CoV-2 cytopathic effect (1 nM) [%],inhibition of SARS-CoV-2 cytopathic effect (8.33 nM) [%],inhibition of SARS-CoV-2 cytopathic effect (100 nM) [%],inhibition of SARS-CoV-2 cytopathic effect (833.33 nM) [%],inhibition of SARS-CoV-2 cytopathic effect (10000 nM)
C[C@@H](Oc1cc(-n2cnc3ccc(CN4CCN(C)CC4)cc32)sc1C(N)=O)c1ccccc1C(F)(F)F,1.38,0.72,1.12,-3.55,54.8% (active)
C#C[C@]1(O)CC[C@H]2[C@@H]3CCC4=Cc5oncc5C[C@]4(C)[C@H]3CC[C@@]21C [danazol],2.48,-0.9,1.74,3.55,6.39%
CC(C)c1c2cc(-c3ccnc(N[C@H]4CC[C@H](NC5CCOCC5)CC4)n3)ccc2nn1C,-0.19,-1.61,-2.09,-20.8,-0.88%
CCN(CC)CCNC(=O)c1ccc(N)cc1 [procainamide],-2.56,0.24,-0.04,-1.26,0.87%
C[C@@H]1C[C@H]2[C@@H]3CCC4=CC(=O)C=C[C@]4(C)[C@@]3(F)[C@@H](O)C[C@]2(C)[C@@]1(O)C(=O)COP(=O)(O)O,-1.27,0.18,-1.45,-3.81,0.77%
Cc1ccc(S(=O)(=O)NC(=O)NN2CCCCCC2)cc1 [tolazamide],1.07,-0.36,0.85,1.43,2.51%
O=c1c(-c2ccccc2)c1-c1ccccc1 [diphencyprone],-0.95,0.49,-1.61,-1.95,5.98%
